NALP3 yeast inh = inhibitors of NALP3 inflammasome in yeast | Yeast reconstituted NLRP3/ASC/caspase-1, beta-gal luminescence, 24 h | 330,000 tested, 0.39% active | inhibition, % at 10 µM;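 active = inhibition of 50% or more; inactive = inhibition below 50%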;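 note: plate controls were induced DMSO wells for no effect and uninduced yeast grown without galactose for full effect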
tim23-1 inh = inhibits growth of tim23-1 mutant yeast. inhibition, % at 20 µM. AID 463212. 330,000 tested, 1.3% active. S. cerevisiae tim23-1 growth, BacTiter-Glo luminescence, 24 h;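 active = growth inhibition of the mutant yeast at or above 50%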;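 note: temperature-sensitive mutant grown at 25 °C; plate controls were DMSO-treated mutant yeast for no effect and medium wells lacking yeast for full effect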
PfHsp90 yeast 2 = reduces growth (ATP signal) of yeast expressing P. falciparum Hsp90 | S. cerevisiae expressing PfHsp90, BacTiter-Glo ATP, 48 h; yeast lacking PDR1 and PDR3 efflux regulators | inhibition, % at 9.4 µM | 310,000 tested, 0.32% active | AID 504621;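 active = every replicate shows inhibition above about 80%, whatever the replicate mean, limit read from the data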;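 note: 0% = DMSO neutral controls and 100% = 20 µM radicicol positive controls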
SKKanGAS inh = blocks kanamycin growth of S. pyogenes SKKanGAS strain; BacTiter-Glo, 6 h; inhibition, % at 7.5 µM; 300,000 tested, 1.3% active;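 active = mean replicate score, as percent of positive control median, at least 50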;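 note: strain carries kanamycin resistance gene driven by streptokinase promoter and grows in 40 µg/ml kanamycin; loss of luminescence reflects streptokinase promoter inhibition or plain growth inhibition; 0% = median of DMSO wells and 100% = positive control at its reference dose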
TIM10 inh = TIM10 yeast growth inhibition; S. cerevisiae TIM10 strain growth, BacTiter-Glo luminescence, 24 h; inhibition, % at 10 µM; 330,000 tested, 1.4% active; AID 463195;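 active = inhibition of 40% or more at the single tested concentration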;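 note: wild-type TIM10 isogenic control strain grown at permissive 25 °C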
tim10-1 inh = inhibits growth of tim10-1 mutant yeast; 330,000 tested, 2.2% active; S. cerevisiae tim10-1 ts strain growth, BacTiter-Glo, 24 h; inhibition, % at 20 µM;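 active = inhibition of at least 40%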;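 note: mutant grown at 25 °C; 0% = DMSO wells with yeast and 100% = wells holding no yeast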
NALP3 yeast conf = NALP3 inhibition confirmation in yeast. shares compounds with NALP3 yeast inh. 1,300 tested, 81% active. inhibition, % at 10 µM. yeast expressing human NALP3, luminescence. AID 435006; in the data active = inhibition above about 48%
Casp1-ASC yeast = counter-screen for NALP3 inhibitors: yeast caspase-1-ASC; shares compounds with NALP3 yeast inh; yeast expressing Caspase-1-ASC, luminescence counter screen; inhibition, % at 10 µM; 1,000 tested, 66% active; AID 488784
NALP3 retest = confirmation retest of NALP3 inhibitors in yeast | yeast expressing human NALP3, luminescence read-out | AID 488794 | inhibition, % at 10 µM | 1,000 tested, 53% active | shares compounds with NALP3 yeast inh
tim10-1 confirm = tim10-1 yeast growth inhibition, confirmed; shares compounds with tim10-1 inh; S. cerevisiae tim10-1 ts strain growth, BacTiter-Glo, 24 h; inhibition, % at 20 µM; 7,400 tested, 56% active; AID 463213;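 active = inhibition of yeast growth at or above a set limit in either of two repeat tests at 20 µM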;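 note: tim10-1 mutant grown at permissive 25 °C to find synthetic lethal compounds; 0% = DMSO yeast wells and 100% = medium wells without yeast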
tim10 confirm = TIM10 yeast growth inhibition, confirmed | AID 463215 | S. cerevisiae tim10 strain growth, BacTiter-Glo luminescence, 24 h | inhibition, % at 10 µM | shares compounds with TIM10 inh | 4,600 tested, 63% active;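 active = inhibition of yeast growth at or above a set limit in either of two replicates at 10 µM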;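 note: this counterscreen used the strain with wild-type TIM10; 0% = yeast with DMSO and 100% = medium wells lacking yeast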
tim23-1 conf = tim23-1 yeast growth inhibition, confirmed; 4,400 tested, 83% active; S. cerevisiae tim23-1 growth, BacTiter-Glo luminescence, 24 h; inhibition, % at 20 µM; shares compounds with tim23-1 inh; AID 463218;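 active = inhibition above about 39% in either of two replicate wells at 20 µM, limit read from the data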;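 note: temperature-sensitive tim23-1 mutant grown at 25 °C; 0% = DMSO wells with yeast and 100% = medium wells without yeast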
Active calls of the source: *. Compounds with a hit are over-represented: about 4.5% of the library has one in this group of screens. Cut-off read from the data, not from the text of the source, unless noted: active = inhibition above about 50%; inactive = the rest.

For Cn1nnc(NC(=S)NC(=O)c2cccc3ccccc23)n1 the results were NALP3 yeast inh 56*, tim23-1 inh 57*, PfHsp90 yeast 2 -6, SKKanGAS inh -1, TIM10 inh 8, tim10-1 inh 53*, NALP3 yeast conf 64*, Casp1-ASC yeast 71*, NALP3 retest 55*, tim10-1 confirm 2 and tim23-1 conf 30.
`O=C(NC1CC1)c1ccc(-c2nc3ccccc3s2)s1` gave NALP3 yeast inh 60*, tim23-1 inh 59*, SKKanGAS inh 7, TIM10 inh 53*, tim10-1 inh 10, NALP3 yeast conf 55*, Casp1-ASC yeast 52*, NALP3 retest 48, tim10 confirm 51* and tim23-1 conf 68*.
`CC(=O)Nc1ccc(NC(=O)c2nc(S(=O)(=O)Cc3cccc(C)c3)ncc2Cl)cc1` gave NALP3 yeast inh 15, tim23-1 inh 24, PfHsp90 yeast 2 -13, SKKanGAS inh 3, TIM10 inh 19 and tim10-1 inh 3.
Screening Cc1ccc2nc(N/N=C\c3ccc([N+](=O)[O-])o3)nc(-c3ccccc3)c2c1 returned NALP3 yeast inh 57*, tim23-1 inh 67*, PfHsp90 yeast 2 -107, SKKanGAS inh 100*, TIM10 inh 1, tim10-1 inh 23, NALP3 yeast conf 44, Casp1-ASC yeast 43, NALP3 retest 33 and tim23-1 conf 14.
`C/C(CC(C)(C)C1CCCCC1)=N\NC(N)=S` gave NALP3 yeast inh 54*, tim23-1 inh 78*, PfHsp90 yeast 2 -190, SKKanGAS inh -6, TIM10 inh 55*, tim10-1 inh 69*, NALP3 yeast conf 20, tim10-1 confirm 70*, tim10 confirm 73* and tim23-1 conf 64*.
Screening O=C(O)c1ccc(Sc2nnnn2-c2ccccc2)c([N+](=O)[O-])c1 returned NALP3 yeast inh 11, tim23-1 inh 18, PfHsp90 yeast 2 3, SKKanGAS inh 1, TIM10 inh -16 and tim10-1 inh 14.
`CCCN(CCC)CCNS(=O)(=O)c1ccc2c(c1)CCN2C(=O)C1CCC1` gave NALP3 yeast inh 9, tim23-1 inh 13, PfHsp90 yeast 2 4, SKKanGAS inh 1, TIM10 inh 10 and tim10-1 inh 9.
Screening O=C(Nc1ccc2c(c1)OCCO2)c1cccc(Br)c1 returned NALP3 yeast inh 52*, tim23-1 inh 56*, PfHsp90 yeast 2 14, SKKanGAS inh -2, TIM10 inh 31, tim10-1 inh -2, NALP3 yeast conf 73*, Casp1-ASC yeast 50*, NALP3 retest 51* and tim23-1 conf 58*.
O[C@@H]1[C@@H](O)C=C2CCN3Cc4cc5c(cc4[C@H]1C23)OCO5 (stereo not given in full) was read as NALP3 yeast inh 64*, tim23-1 inh 76*, PfHsp90 yeast 2 17, TIM10 inh 90*, tim10-1 inh 88*, NALP3 yeast conf 79*, Casp1-ASC yeast 60*, NALP3 retest 58*, tim10-1 confirm 84*, tim10 confirm 89* and tim23-1 conf 77*.
`O=C(Sc1cccc2cccnc12)c1ccccc1Br` gave NALP3 yeast inh 66*, tim23-1 inh 89*, PfHsp90 yeast 2 16, SKKanGAS inh 67*, TIM10 inh 53*, tim10-1 inh 56*, NALP3 yeast conf 64*, tim10-1 confirm 72*, tim10 confirm 74* and tim23-1 conf 67*.
For Oc1[nH]c2ccccc2c1N=Nc1nc(Nc2ccccc2)nc(N2CCOCC2)n1 the results were NALP3 yeast inh 9, tim23-1 inh 13, PfHsp90 yeast 2 -38, SKKanGAS inh 41, TIM10 inh 11 and tim10-1 inh 18.
Cc1cccc(C(=O)NNC(=O)C2CCN(C(=O)OC(C)(C)C)CC2)c1 was read as NALP3 yeast inh 11, tim23-1 inh -4, PfHsp90 yeast 2 8, SKKanGAS inh 6, TIM10 inh 8 and tim10-1 inh -2.
O=C(Nc1ccc(Nc2ccccc2)cc1)c1ccccc1F was read as NALP3 yeast inh 52*, tim23-1 inh 64*, PfHsp90 yeast 2 -23, SKKanGAS inh 7, TIM10 inh -31, tim10-1 inh -55, NALP3 yeast conf 68*, Casp1-ASC yeast 58*, NALP3 retest 64* and tim23-1 conf 61*.
For Cc1cc(Br)c(NC(=O)COC(=O)c2ccc[n+]([O-])c2)c(Br)c1 the results were NALP3 yeast inh -3, tim23-1 inh 9, TIM10 inh -1 and tim10-1 inh 10.
`CC12CCCC(CC(=O)O)(C1)NC(=O)C2` (stereo not given) gave PfHsp90 yeast 2 6.
CCOC(=O)c1ccc(S(=O)(=O)NNc2ccc(C(F)(F)F)cn2)cc1 was read as NALP3 yeast inh 6, tim23-1 inh 4, PfHsp90 yeast 2 10, TIM10 inh 0 and tim10-1 inh 0.
Screening COc1ccc(CCN(C)S(=O)(=O)c2cn(C)c(=O)n(C)c2=O)cc1OC returned NALP3 yeast inh 11, tim23-1 inh -3, PfHsp90 yeast 2 38, TIM10 inh 1 and tim10-1 inh -7.
CSCc1c(C(=O)OCC(=O)c2ccc[nH]2)oc2ccccc12 was read as NALP3 yeast inh 51*, tim23-1 inh 59*, TIM10 inh 67*, tim10-1 inh 51*, NALP3 yeast conf 68*, Casp1-ASC yeast 55*, NALP3 retest 42, tim10-1 confirm 19, tim10 confirm 63* and tim23-1 conf 74*.
`CCOC(=O)c1c(N)sc2c(NC(C)=O)cccc12` gave NALP3 yeast inh 8, tim23-1 inh 15, PfHsp90 yeast 2 8, SKKanGAS inh 7, TIM10 inh 27 and tim10-1 inh -5.
